Data reported in PubChem BioAssay AID652057 (Broad Institute, 2013).
The whole screen tested about 1,400 compounds, of which about 1,000 (71%) were called active. No rule for the calls is given here. So high a share suggests a set chosen from earlier hits. The list is a sample of the results. Measured potencies and affinities stand elsewhere.

Assay: blockers of HIV-1 envelope-mediated cell-cell fusion – cherry-pick, dose response (AID 652057)
Conditions: HeLa-JRFL Env/CEM21 cell fusion, luciferase; series mostly up to 35 µM

Activity change, negative = inhibition, inactive:
Cc1cc(C(=O)NC2CCCc3c2cnn3-c2ccc(C(C)(C)C)cc2)nn1C (stereo not drawn), c1coc(CNc2c3c(nc4ccccc24)CCC3)c1, C[C@H](CO)N1C[C@H](C)[C@@H](CN(C)S(=O)(=O)c2ccc(F)cc2)Oc2ccc(NS(=O)(=O)c3cn(C)cn3)cc2CC1=O, O=C(c1cc(COc2cccc(C(F)(F)F)c2)on1)N1CCC(c2ccncc2)CC1, CCC(=O)N(C)C(c1ccccc1Cl)c1nnnn1-c1c(C)cccc1C (stereo not drawn), O=C(c1ccc(S(=O)(=O)Nc2ccc(F)cc2)cc1)N1CCN(C(=O)c2ccco2)CC1, O=C(Nc1ccc(CN2CCOCC2)cc1)c1ccc(-c2cccc(Cl)c2)o1, Cc1cc(C)nc(/N=C(\N)Nc2ccc(CC(=O)OC(C)C)cc2)n1, C#CCn1c(=O)c2c(ncn2C)n(C)c1=O, CCNC(=O)Nc1ccc2c(c1)C(=O)N(C)[C@@H]1CC[C@@H](CC(=O)NCC3CCCCC3)O[C@@H]1CO2, CN1C(=O)c2cc(NC(=O)NC3CCCC3)ccc2OC[C@@H]2O[C@H](CC(=O)NC3CCC3)CC[C@@H]21, CCNC(=O)C[C@@H]1CC[C@@H]2[C@@H](COc3ccc(NC(=O)Cc4cccs4)cc3C(=O)N2C)O1, Cc1nn(C)cc1NC(=O)C[C@H]1CC[C@@H]2[C@@H](COc3ccc(NC(=O)C4CCC4)cc3C(=O)N2C)O1, CCNC(=O)C[C@H]1CC[C@@H]2[C@@H](COc3ccc(NC(=O)Cc4cccs4)cc3C(=O)N2C)O1, COCC(=O)Nc1ccc2c(c1)C(=O)N(C)[C@H]1CC[C@H](CC(=O)NC3CCCC3)O[C@H]1CO2, COc1ccc(OC)c(NC(=O)COc2ccc3c(c2)CCC3)c1, Cc1ccc(S(=O)(=O)N(C)C[C@@H]2Oc3ccc(NS(=O)(=O)c4ccc(Cl)cc4)cc3C(=O)N([C@@H](C)CO)C[C@H]2C)cc1, Cc1ccc(S(=O)(=O)Nc2ccc3c(c2)C(=O)N([C@H](C)CO)C[C@@H](C)[C@H](CN(C)S(=O)(=O)c2ccc(F)cc2)O3)cc1, CCNC1CCC(Nc2ccnc3cc(Cl)ccc23)CC1 (stereo not drawn), CC(=O)Nc1ccc(C(=O)OCC(=O)NC(=O)NCc2ccccc2)cc1, COc1ccc(NS(=O)(=O)c2cccc(C(=O)NNC(=O)CNC(=O)c3ccc(C)cc3)c2)cc1, Cc1ccc(-n2nnnc2SCn2nnc3ccccc3c2=O)c(C)c1, COc1ccccc1CN(C)C(=O)CN1CCN(C(=O)c2cccs2)CC1, C[C@@H]1CN([C@@H](C)CO)S(=O)(=O)c2ccc(-c3ccc(F)cc3)cc2O[C@H]1CN(C)C(=O)C1CCCCC1, CC(=O)OC1c2ccccc2C(=O)N1c1ccccc1C (stereo not drawn), CNC[C@H]1Oc2c(NC(=O)Nc3cccc4ccccc34)cccc2C(=O)N([C@H](C)CO)C[C@H]1C, Cc1sc2ncnc(N3CCN(S(=O)(=O)c4ccc(Br)cc4)CC3)c2c1C, COc1cc(-c2cc(OC)c(O)c(OC)c2)cc(OC)c1O, O=C(Nc1ccc(F)cc1)Nc1ccc2c(c1)[C@@H]1C[C@H](CC(=O)N3CCCCC3)O[C@H](CO)[C@@H]1O2, COC(=O)C[C@H]1C=C[C@H](NC(=O)c2ccccn2)[C@@H](CO)O1, O=C(C[C@@H]1C=C[C@@H](NC(=O)c2ccccc2)[C@H](CO)O1)NCc1ccc(Oc2ccccc2)cc1, COc1ccc(CCCC(=O)NCCc2ccccc2)c(C)c1, COc1ccccc1-c1c(-c2ccc(O)cc2O)n[nH]c1C(F)(F)F, COCc1[nH]nc2c1C(c1ccc(F)cc1)N(Cc1ccccc1)C2=O (stereo not drawn), CNc1nc2c(c(=O)n(C)c(=O)n2C)n1Cc1ccccc1, CCCCn1c(CN(C)Cc2ccccc2)nc2c1c(=O)n(C)c(=O)n2C, C=CCNc1nc2c(c(=O)n(C)c(=O)n2C)n1CCCCCC, CC(C)NC(=O)N(C)C[C@@H]1Oc2ccc(NC(=O)C3CC3)cc2CC(=O)N([C@H](C)CO)C[C@H]1C, CC(C)NC(=O)N(C)C[C@@H]1Oc2ccc(NC(=O)C3CC3)cc2CC(=O)N([C@@H](C)CO)C[C@@H]1C, Cc1cc(Oc2ccc(C#N)cc2)nc(NCc2ccccc2)n1, c1ccc(CSc2nnc([C@@H]3CCCN3)o2)cc1, CCCCCn1c(C(C)NC(=O)CCC)nc2ccccc21 (stereo not drawn), COc1ccc(C(O)c2nc3ccccc3n2C)cc1OC (stereo not drawn), COc1ccc(/C(C)=N/NC(=O)c2cccc(S(=O)(=O)N3CCCC3)c2)c(O)c1 -20.9% [at 8 µM], CCN1CCN(S(=O)(=O)c2ccc(Cl)c(C(=O)Nc3ccccc3N3CCCC3)c2)CC1, CCNc1ncnc2c1cnn2C1CCCO1 (stereo not drawn), CCOc1ccccc1CNc1ncnc2ccc(-c3c(C)noc3C)cc12, Nc1ccc(O)cc1C(=O)OCC(=O)c1ccc(C2CCCCC2)cc1, Cc1nc2ccccc2n1CC(=O)NCc1ccccc1, CC(C)CN(C(=O)c1ccc(S(=O)(=O)N2CCCCC2)cc1)C1CCS(=O)(=O)C1 (stereo not drawn), CCCCCCCCCCOC(=O)Cn1c(COc2ccccc2OC)[n+](C)c2ccccc21, CNC[C@@H]1Oc2c(N)cccc2C(=O)N([C@@H](C)CO)C[C@@H]1C, Cc1ccc(-n2ncc3c(N4CCN(c5ccccc5)CC4)ncnc32)c(C)c1, Cc1ccc2c(c1)c1c3n2CCN(CC(N)=O)C3CCC1 (stereo not drawn), O=C(Nc1ccncc1)c1ccc(Cl)c(S(=O)(=O)N2CCc3ccccc32)c1, CC(OC(=O)c1ccc(NC(=O)CC#N)cc1)C(=O)NCCC1=CCCCC1 (stereo not drawn), CC(=O)c1c(C)[nH]c(C(=O)OCCCCN2C(=O)c3ccccc3C2=O)c1C, CC(=O)c1c(C)[nH]c(C(=O)OCC(=O)Nc2c(C)cccc2C)c1C, COc1ccc(S(=O)(=O)N2CCCCC2)cc1NC(=O)CN(Cc1ccco1)Cc1ccco1, COc1ccc(S(=O)(=O)N2CCCCC2)cc1NC(=O)CCCOc1ccc(C)cc1, COc1ccccc1C(=O)Nc1ccc2c(c1)OC[C@H](C)N(C(C)=O)C[C@H](C)[C@H](OC)CN(C)C2=O, COc1ccc(NC(=O)C(=O)NCC2CCCN2S(=O)(=O)c2cccs2)cc1 (stereo not drawn), CNC[C@@H]1Oc2ccc(NS(C)(=O)=O)cc2CC(=O)N([C@H](C)CO)C[C@H]1C, O=C(CCNC(=O)c1ccc(Br)cc1)NNC(=O)COc1ccccc1F, O=C(C[C@@H]1C[C@@H]2c3cc(NC(=O)C4CCOCC4)ccc3O[C@@H]2[C@H](CO)O1)NCCc1ccccc1, O=C(NCc1ccccc1)c1ccc(C(=O)NCc2ccccc2)cc1, O=C(C[C@@H]1C[C@@H]2c3cc(NC(=O)C4CCOCC4)ccc3O[C@@H]2[C@H](CO)O1)NCc1ccccc1F, CN(C)C(=O)C[C@H]1C[C@@H]2c3cc(NC(=O)NC4CCCCC4)ccc3O[C@@H]2[C@H](CO)O1, Cc1ccccc1-n1c(=O)c2ccccc2n2cnnc12, Cc1ccc(NS(=O)(=O)c2cc(C(=O)N(C)C3CCN(C)CC3)ccc2Cl)cc1Cl, Cc1nc2ccc(NC(=O)c3cc(S(=O)(=O)N(C)c4ccccc4)ccc3Cl)cc2s1, Cc1ccc(-n2nc3c(c2NC(=O)c2ccco2)CS(=O)C3)cc1 (stereo not drawn), O=C(CC1C(=O)NCCN1Cc1cccc(F)c1)NC1CCCCC1 (stereo not drawn), CCN(CCn1cccn1)C(=O)CC1C(=O)NCCN1CCc1ccccc1 (stereo not drawn), O=C(O)C[C@@H]1C=C[C@H](NC(=O)Nc2ccccc2)[C@H](CO)O1, O=C(O)C[C@@H]1C=C[C@@H](NC(=O)Nc2ccccc2)[C@H](CO)O1, COc1ccccc1S(=O)(=O)N[C@H]1CC[C@@H](CC(=O)N2CCN(C)CC2)O[C@H]1CO, COc1ccccc1S(=O)(=O)N[C@H]1CC[C@H](CC(=O)N2CCN(C)CC2)O[C@H]1CO, Nc1ccn([C@@H]2O[C@H](C(=O)NCc3ccc4c(c3)OCO4)[C@@H](O)[C@H]2O)c(=O)n1, Cc1ccc(S(=O)(=O)N[C@@H]2CC[C@H](CCNC(=O)c3ccccc3F)O[C@H]2CO)cc1, CCN(C1CCCCC1)S(=O)(=O)c1ccc(S(=O)(=O)NCc2ccncc2)cc1, CCCC(=O)Nc1ccc2c(c1)OC[C@H](C)N(C(=O)CN(C)C)C[C@@H](C)[C@H](OC)CN(C)C2=O, CO[C@H]1CN(C)C(=O)c2cc(NC(=O)C3CCOCC3)ccc2OC[C@H](C)N(Cc2nccs2)C[C@H]1C, CCCC(=O)Nc1ccc2c(c1)OC[C@@H](C)N(C(=O)CN(C)C)C[C@H](C)[C@@H](OC)CN(C)C2=O, CO[C@@H]1CN(C)C(=O)c2ccc(NC(C)=O)cc2OC[C@@H](C)N(Cc2cncnc2)C[C@@H]1C, CO[C@H]1CN(C)C(=O)c2ccc(NC(=O)C3CC3)cc2OC[C@@H](C)N(C(C)=O)C[C@@H]1C, CO[C@@H]1CN(C)C(=O)c2ccc(NS(C)(=O)=O)cc2OC[C@@H](C)N(C(=O)C2CCCCC2)C[C@H]1C, CO[C@H]1CN(C)C(=O)c2ccc(NC(=O)Nc3cccc(F)c3)cc2OC[C@H](C)NC[C@H]1C, CO[C@H]1CN(C)C(=O)c2ccc(NC(=O)Nc3cccc(F)c3)cc2OC[C@@H](C)N(C(C)=O)C[C@H]1C, CCC(=O)Nc1ccc2c(c1)C(=O)N(C)C[C@@H](OC)[C@H](C)CN(C(=O)CC)[C@@H](C)CO2, CCCC(=O)Nc1ccc2c(c1)OC[C@H](C)N(Cc1ccncc1)C[C@H](C)[C@H](OC)CN(C)C2=O, N#Cc1ccc(CSc2nnc(COc3ccccc3)n2-c2ccccc2)cc1, Cc1ccc(S(=O)(=O)N(C)C[C@H]2Oc3ccc(NC(=O)Nc4cccc5ccccc45)cc3C(=O)N([C@H](C)CO)C[C@@H]2C)cc1
